# In PubChem BioAssay AID1794844 (National Center for Advancing Translational Sciences (NCATS), 2023):
# Among all 2,800 compounds or so, fewer than 10 were called active. Inconclusive results (about 7%) are left out. Calls come from the whole dose curve; as a rule, active = well fitted inhibition curve with a large enough effect; inconclusive = small, poorly fitted or top-dose-only effect; inactive = no such curve, though single readings can be large or run the other way. Only a sample is shown. A call without a number means that no potency is given here.
# Biological target: Metallo-beta-lactamase type 2 (Klebsiella pneumoniae) (UniProt C7C422)
# Sequence (C7C422 whole entry, looked up): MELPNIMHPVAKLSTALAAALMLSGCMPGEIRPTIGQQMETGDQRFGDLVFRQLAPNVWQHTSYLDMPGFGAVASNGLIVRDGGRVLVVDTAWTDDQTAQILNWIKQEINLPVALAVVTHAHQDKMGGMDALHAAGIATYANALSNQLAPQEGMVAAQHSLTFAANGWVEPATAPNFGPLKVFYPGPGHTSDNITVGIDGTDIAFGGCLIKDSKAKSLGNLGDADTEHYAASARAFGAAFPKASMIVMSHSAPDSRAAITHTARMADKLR
# Experiment: qHTS to identify inhibitors of the New Delhi Metallo-beta-lactamase (NDM): Nitrocefin screen against the machine-based learning selections.
# Settings: NDM-1 enzyme, nitrocefin hydrolysis, absorbance 485 nm; series mostly up to 38.4 µM
# From the text: Assay Submitter (PI): James Inglese Ph.D., Patricia Dranchak Ph.D., Mahesh Aitha Ph.D. Assay Development and Screening Technology Laboratory (ADST) National Center for Advancing Translational Sciences (NCATS), Rockville, MD National Institute of Health (NIH), Bethesda, Maryland The metallo-beta-lactamases (MBL) are a main antibiotic resistance mechanism evolved by bacteria. There is an urgent clinical need for MBL inhibitors to mitigate this growing threat. To support a machine-based learning study, qHTS has been used to experimentally test inhibitors identified by prediction tools.
# PROTOCOL TABLE (as described by Inglese et al., 2007) SEQUENCE No. (e.g., 1, 2, 3, etc.); […] (e.g., enzyme, Incubation, Reagent, etc.); VALUE; DESCRIPTION Primary Screen 1; NDM-1; 4 uL of 3 nM enzyme [2 nM final] in 50 mM HEPES (pH 7.0), 1 uM […], 0.01% Tween20; Use BioRaptr to dispense into two sets of Aurora black, clear bottom high base 1536-well plates 2; Compounds; 23 nL; Use Pin Tool (Wako) to transfer DMSO control and library compounds in DMSO 3; Incubate; >30 min 4a; Reagent; 2 uL of 50 uM nitrocefin [16.7 uM final] to one set of assay plates 4b; Reagent; 2 uL of 150 uM meropenem [50 uM final] to second set of assay plates 5a; Incubate; 15 min 5b; Incubate; 30 min 6a; Detector; Absorbance at 485 nm (bandwidth = 5 nm, 25 flashes/well) on Tecan Infinity 6b; Detector; Absorbance at 300 nm (bandwidth = 5 nm, 25 flashes/well) on Tecan Infinity NOTES (numbers refer to sequence above) 1; Column 1 of each plate received assay buffer without enzyme and columns 2-48 received enzyme for a final assay concentration of 2 nM. 2; Control plate contained DMSO in columns 1, 2, 3, and 4. 3; Compound interaction with enzyme. 4; Nitrocefin and meropenem substrates were prepared in the same assay buffer as step 1 for a final assay concentration of 16.7 uM and 50 uM, respectively, and added to all wells across respective sets of assay plates. 5; Default reader settings were applied for absorbance read at 485 nm (nitrocefin) or 300 nm (meropenem), bandwidth = 5 nm, 25 flashes/well. References: Inglese J, Shamu CE, Guy RK. 2007. Reporting data from high-throughput screening of small-molecule libraries. Nat Chem Biol. doi:10.1038/nchembio0807-438 Yasgar A, Shinn P, Jadhav A, Auld D, Michael S, Zheng W, Austin CP, Inglese J, Simeonov A. 2008. Compound Management for Quantitative High-Throughput Screening. J Lab Autom 13:79 - 89. doi:10.1016/j.jala.2007.12.004
# Potency is the fitted concentration of half-maximal effect.
row,Structure (SMILES),Potency
1,Cc1nc(CCC(=O)N2CCC(Cc3ccc(C(=O)O)cc3)C2)n[nH]1 (centres undefined),inactive
2,O=C(O)CCCC(=O)N1CCN2C(=O)c3cc(-c4ccco4)ccc3NC(=O)[C@@H]2C1,inactive
3,Clc1cccc(-c2cnc([C@@H]3COCCN3Cc3cnc[nH]3)[nH]2)c1,13.7 µM (active)
4,Cc1ccc(C2(O)CCN(C(=O)c3cnn4cc(CCO)cnc34)CC2)nc1,inactive
5,CCNC(=O)O[C@@H]1CO[C@H]2[C@@H]1OC[C@@H]2NC(=S)Nc1ccc(N(C)C)cc1,inactive
6,O=C(c1ccccc1Cl)N1CCCC(c2nn(-c3ccccc3)c(=O)[nH]2)C1 (centres undefined),inactive
7,CCN1CCN(C2(C(=O)NCCc3ccccc3)Cc3ccccc3C2)CC1,inactive
8,c1cncc(CNc2cc(-c3cnc4ccccc4n3)c3cc[nH]c3n2)c1,inactive
9,COc1ccccc1CCC(=O)NCc1nnc2ccc(-c3ccc(C)cc3)nn12,inactive
10,COc1ccc(-c2nnc3n2CCN(C(=O)C(C)(C)C)C3)cc1,inactive
11,Cc1noc(C)c1S(=O)(=O)N1CCCN(Cc2ccncc2)C(c2ccccc2)CC(=O)NCC1 (centres undefined),inactive
12,OCc1cccc(-c2ccc3ncc(Nc4cccc(F)c4)n3n2)c1,inactive
13,C[C@@]1(O)CCN(c2ncccc2C(=O)c2nccs2)C[C@@H]1O,inactive
14,O=C(NCc1cc2n(n1)CCN(C1CCCCC1)C2)c1cnn2ccccc12,inactive
15,O=C(NCc1nc(-c2ccncc2)n[nH]1)[C@H]1CCC[C@H](O)C1,inactive
16,Cc1ccc2nc(C)cc(C(=O)N3CCC(c4cc(CC(=O)O)[nH]n4)CC3)c2c1,9.45 µM (active)
17,CC(C)(C)CC(=O)N1CC[C@H]2CC(=O)N(Cc3cccnc3)CC[C@H]2C1,inactive
18,O=C(Nc1ccccc1)O[C@@H]1CO[C@H]2[C@@H]1OC[C@@H]2NS(=O)(=O)c1cccc2cccnc12,inactive
19,C[C@@H]1CN(C(=O)Cn2ccc(=O)[nH]c2=O)C[C@@]1(O)C1CCC1,inactive
20,COc1ccc(CC2(CO)CCN(c3nccc(N)n3)CC2)cc1,inactive
21,C[C@@H](c1ccccc1)N1C(=O)[C@@H]2CN(C(=O)c3ccc(N(C)C)cc3)CCN2C1=O,inactive
22,CCNC(=O)[C@@H]1C[C@H](NC(=O)c2ccccc2)CN1Cc1scnc1C,inactive
23,Cc1nc(C(=O)N2CCC(c3nnc(CN4CCCC4)n3C)CC2)cs1,inactive
24,COC(=O)c1ccccc1NC(=O)Cn1cccc1-c1nc(-c2ccccc2)no1,inactive
25,COc1nc(C)c(C(=O)N2CCC(c3[nH]ncc3-c3ccccc3)CC2)s1,inactive

row,Structure (SMILES),Potency
1,COC(=O)[C@@H](C)NC(=O)[C@H]1CN(C(=O)c2cccnc2)CCN1S(C)(=O)=O,inactive
2,O=C(O)c1cccc(-c2n[nH]c3c2CC(=O)N(c2ccccc2)C3)c1,inactive
3,O=[S+]([O-])(c1cccnc1)N1CCNc2cnc(Nc3ccc(-n4ccnc4)cc3)nc2C1,inactive
4,CCC(C)NC(=O)CC1Sc2ncccc2N(C)C1=O (centres undefined),inactive
5,Cc1noc2c(N3CCOCC3)cc(-c3cccnc3)nc12,inactive
6,CC(C)NC(=O)N1CCN(C(=O)N2CCOCC2)[C@@H](C(=O)N[C@H](Cc2c[nH]c3ccccc23)C(N)=O)C1,inactive
7,O=C(c1cccnc1)N1CC[C@H](c2nnc(Cc3ccccc3)o2)C1,inactive
8,COCC(=O)N[C@H]1CO[C@H]2[C@@H]1OC[C@@H]2Nc1nccc(-c2cccc(C#N)c2)n1,inactive
9,Cc1ccc(CN2CC[C@@H]3[C@H]2C(=O)NC[C@H](CCC(=O)N2CC[C@@H](O)C2)N3C)cc1,inactive
10,CNC(=O)C1(N2CCC[C@H]2C(=O)N2CCCC2)COC1,inactive
11,Cc1cccc(C(=O)N2CC[C@@H](NC(=O)c3cnccn3)[C@H](O)C2)n1,inactive
12,O=C(Cc1ccccc1)Nc1ccnn1C1CCN(Cc2ccc3cccc(F)c3n2)CC1,inactive
13,O=C(Cc1c[nH]c2ncc(-c3cccc(Cl)c3)cc12)NCc1cccnc1,inactive
14,O=C(c1ccccc1)N1CCN2C(=O)N(Cc3ccccc3)C(=O)[C@H]2C1,inactive
15,COc1ccccc1-n1cc(C(=O)NC[C@@H]2C[C@H](F)CN2)cn1,inactive
16,Cc1nc2c(C(=O)N3CCC(c4cc(CC(=O)O)[nH]n4)CC3)cccc2[nH]1,8.42 µM (active)
17,O=C(Nc1cccc(C(F)(F)F)c1)N[C@H]1CO[C@H]2[C@@H]1OC[C@@H]2Nc1nccc(-c2ccc(-c3ccccc3)cc2)n1,inactive
18,COc1cccc(N2C(=O)N[C@@H]3CCN(S(=O)(=O)c4ccccc4)[C@@H]3C2=O)c1,inactive
19,CC1=C[C@@H](CNC(=O)c2ccc(F)cc2)[C@H](C(C)C)C[C@H]1CC(=O)N1CCN(C)CC1,inactive
20,O=C(O)C[C@@H]1CCN(C(=O)c2ccco2)C[C@@H]1CCN1CCOCC1,inactive
21,CC(=O)N1CC[C@H](c2nc3cc(C)ccc3o2)C1,inactive
22,CCCN1CC2(CCN(C(=O)c3ccc(C)nc3)CC2)CC1C(=O)O (centres undefined),inactive
23,CCN(CC)Cc1nc(C2(O)CCN(C)CC2)cs1,inactive
24,O=C1CC(C(=O)O)C2(CCN(c3cc(C4CC4)ncn3)CC2)N1 (centres undefined),inactive
